Compounds without any hit were thinned out: in the full panel of roughly 79,000, 15% have a hit. The source made the active and inactive calls. Cut-off read from the data, not from the text of the source: active = growth inhibition above about 70%; inactive = the rest.
Key:
[1] = NCI Yeast Anticancer Drug Screen. Data for the rad50 strain (AID 155);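 note: 0% = growth of vehicle-only cultures of the same strain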; settings: S. cerevisiae rad50 strain growth inhibition; at 50.0 µM; active compounds read high
Procedure, shortened: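 A DNA repair-deficient yeast mutant serves as the test organism; compound-induced growth inhibition is calculated against vehicle-treated cells.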

[2] = NCI Yeast Anticancer Drug Screen. Data for the mec2-1 strain (AID 157); settings: S. cerevisiae mec2-1 strain, at 50.0 µM, active compounds read high
Procedure, shortened: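 Strain: mec2-1 (DNA repair/cell cycle alteration). Compound exposure, then growth measured; inhibition expressed relative to vehicle.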

[3] = NCI Yeast Anticancer Drug Screen. Data for the sgs1 mgt1 strain (AID 161);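 note: 0% = growth of cultures given vehicle only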; settings: S. cerevisiae sgs1 mgt1 strain, at 50.0 µM, active compounds read high
Procedure, shortened: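 Inhibition of yeast growth, normalised to vehicle-treated controls, is reported for a strain bearing genetic alterations in DNA damage repair.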

[4] = NCI Yeast Anticancer Drug Screen. Data for the cln2 rad14 strain (AID 165);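 note: 0% = growth equal to vehicle treated cultures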; settings: S. cerevisiae cln2 rad14 strain, at 50.0 µM, active compounds read high
Procedure, shortened: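 Compounds are applied to the cln2 rad14 yeast strain, and growth is then compared with that of vehicle-treated cultures to give inhibition.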

[5] = NCI Yeast Anticancer Drug Screen. Data for the bub3 strain (AID 167); settings: S. cerevisiae bub3 mutant strain, at 50.0 µM, active compounds read high
Procedure, shortened: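 Inhibition values come from growth of compound-treated mutant yeast normalised to vehicle-treated controls.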

[6] = NCI Yeast Anticancer Drug Screen. Data for the mlh1 rad18 strain (AID 175); settings: S. cerevisiae mlh1 rad18 strain growth inhibition; at 50.0 µM; active compounds read high
Procedure, shortened: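 Read-out is yeast growth inhibition, calculated against vehicle-only controls. The compound was applied to a strain engineered with DNA damage repair alterations.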

Measured: growth inhibition

[N-]=[N+]=Nc1c(Cc2ccccc2)c(Cl)nc2ccccc12
inactive: [1] 40.5% | [2] 57.9% | [3] 62.5% | [4] 53.7% | [5] 65% | [6] 40.8%

CCC1C(C#N)(C#N)C1(C#N)C#N
inactive: [1] -4.7% | [2] 21.8% | [3] 7.45% | [4] 0.35% | [5] 1.45% | [6] 12.2%

CC(=O)c1ccc(N2CCCCC2)cc1
inactive: [1] -7.8% | [2] -12.2% | [3] 4.55% | [4] -3.1% | [5] 40% | [6] -14.4%

CC(=O)N/N=C/c1ccc(C)cc1
inactive: [1] 6.6% | [2] -1.3% | [3] -11.1% | [4] -0.9% | [5] -11.8% | [6] 1.75%

CCN(CC)c1ccc2cc(-c3nc4ccccc4n3C)c(=O)oc2c1
inactive: [1] 14.8% | [2] -6% | [3] 2.2% | [4] 6.55% | [5] 1.35% | [6] 14.1%

CC(C)(Oc1ccc(/C=C/C(=O)c2ccccc2)cc1)C(=O)Nc1c(Cl)cccc1Cl
inactive: [1] -6.6% | [2] -46.6% | [3] -3.15% | [4] -65.5% | [5] -13.1% | [6] -1.45%

S=c1cc(Cc2ccccc2)[nH]c(=S)[nH]1
inactive: [1] -1.2% | [2] -11.1% | [3] -6.15% | [4] -7.75% | [5] -14% | [6] 4.85%

O=C(Nc1nccs1)Nc1cc(F)ccc1F
inactive: [1] 5.7% | [2] 42.5% | [3] 21.5% | [4] -13.2% | [5] 36.6% | [6] 8.35%

Cn1nnc(CCCl)n1
inactive: [1] -5.35% | [2] -5.1% | [3] -8.15% | [4] -36.9% | [5] 16.8% | [6] 5.5%

CC(=O)N(C(=O)CC(=O)N1N=C(C)C(N=Nc2cccc([N+](=O)[O-])c2)C1=O)c1ccc(Cl)cc1 (stereo not given)
inactive: [1] -10.3% | [2] -4.5% | [3] -5.9% | [4] -11.2% | [5] -15.1% | [6] 2%

CCOC(=O)c1c(C)[nH]c(=S)c(C#N)c1-c1cccc2ccccc12
inactive: [1] -10% | [2] 9.45% | [3] 38% | [4] -12.6% | [5] 17.8% | [6] -31.3%

CNC(=O)SC1=NS(=O)(=O)c2ccc(Cl)cc2N1
inactive: [1] 18.6% | [2] 19.5% | [3] 33.4% | [4] 23.1% | [5] 17.6% | [6] 42.5%

Cc1cc(C)c[n+](-c2nc3c([O-])n(C)c(=O)n(C)c-3n2)c1
inactive: [1] -5.35% | [2] 3.15% | [3] -17.8% | [4] -5.45% | [5] -8.25% | [6] -4.15%

Cc1c(C)c2c(c(C)c1Cl)CC2(Cl)Cl
inactive: [1] 3.6% | [2] 4% | [3] -9.15% | [4] -41.8% | [5] -5.55% | [6] -9.5%

O=C(CCl)NCCCCCNC(=O)CCl
inactive: [1] -11.7% | [2] 2.85% | [3] -6.85% | [4] -31.7% | [5] 15.2% | [6] 17.6%

CC(=O)OCCS(=O)(=O)c1c(Cl)c(Cl)c(Cl)c(Cl)c1Cl
active: [1] 95.7% | [2] 97.4% | [3] 98.9% | [4] 93.8% | [5] 95.7% | [6] 97.8%

Cc1cccc(OCC(O)CN(Cc2ccsc2)c2ccccn2)c1 (stereo not given)
inactive: [1] 18.4% | [2] 16.4% | [3] 18.2% | [4] 37.3% | [5] 14.9% | [6] 8.2%

Cc1nc(-c2cc([N+](=O)[O-])cc([N+](=O)[O-])c2)oc1-c1ccccc1
inactive: [1] -15.2% | [2] -1.95% | [3] -7.35% | [4] 13% | [5] -3.25% | [6] -3.4%

N#CC1CCCC(c2ccccc2)(C2CCCCC2)C1=O (stereo not given)
inactive: [1] 7.4% | [2] 13.1% | [3] 10.2% | [4] 26.4% | [5] 2.85% | [6] -0.9%

COC(=O)c1noc2c1CSC1=C2CS(=O)(=O)c2ccccc21
inactive: [1] 16.4% | [2] 22% | [3] 30.4% | [4] 14.8% | [5] 17.2% | [6] 26.6%

ClCCCCCc1c2nc(c(CCCCCCl)c3ccc([nH]3)c(CCCCCCl)c3ccc([nH]3)c(CCCCCCl)c3nc1C=C3)C=C2
inactive: [1] -14.2% | [2] -19.1% | [3] -20.6% | [4] 3.75% | [5] 4.9% | [6] -47.4%

CCOCCCN
inactive: [1] 37.5% | [2] 16.7% | [3] 6.85% | [4] 3.4% | [5] 16.9% | [6] 5.25%

CC(=O)N1CN2C(=O)CCC2c2cc(C)ccc21 (stereo not given)
inactive: [1] 10.1% | [2] 14.9% | [3] -2.65% | [4] 7.8% | [5] 0.95% | [6] -57.4%

COc1cc(OC)c2nc3ccccc3c(NCCC[N+](C)(C)[O-])c2c1[N+](=O)[O-]
inactive: [1] 7.65% | [2] -33.6% | [3] -12.9% | [4] -22.2% | [5] -14.2% | [6] -17.8%

c1ccc(CCCCc2ccccc2)cc1
inactive: [1] 25.1% | [2] 3.2% | [3] 14.1% | [4] 6.4% | [5] 3.35% | [6] 11.4%

N#CC(c1ccccc1)C(C#N)c1ccc(Cl)cc1 (stereo not given)
inactive: [1] 5.75% | [2] 16.2% | [3] -1.35% | [4] -98.5% | [5] 22.4% | [6] 3.8%

CC(C)C1=C(Cc2ccccc2)C(=O)O/C1=C\c1ccc(O)c(Cl)c1
inactive: [1] 2.8% | [2] -22.9% | [3] 28.2% | [4] 21.4% | [5] 6.05% | [6] -20.1%

CC(=O)CC1CCC(CC(C)=O)CC1 (stereo not given)
inactive: [1] 13.1% | [2] 7.2% | [3] -13.3% | [4] -66.3% | [5] -4.1% | [6] -23.5%

O=c1nc(-c2ccco2)sc(=O)[nH]1
inactive: [1] -0.05% | [2] -5.6% | [3] -8.35% | [4] 13.2% | [5] -5.85% | [6] -3.4%

CCOC(=O)CNC(=O)C(CC(C)C)NC(=O)OCc1ccccc1 (stereo not given)
inactive: [1] 6.7% | [2] 7.9% | [3] 28.8% | [4] 5.25% | [5] 2.8% | [6] -11%

CCNc1nc2ccccc2nc1NCC
inactive: [1] -18.1% | [2] -5.6% | [3] 1.45% | [4] 16.1% | [5] -13.3% | [6] 3.15%

C/C(=N/Nc1ccc([N+](=O)[O-])cc1[N+](=O)[O-])C(CC(C(=O)NCc1ccccc1)/C(C)=N\Nc1ccc([N+](=O)[O-])cc1[N+](=O)[O-])C(=O)NCc1ccccc1 (stereo not given)
inactive: [1] 5.25% | [2] -16.5% | [3] -0.1% | [4] -5.05% | [5] 21.1% | [6] 11.8%

CCOC(=O)c1c[nH]c2cc(Cl)cc(OC)c2c1=O
inactive: [1] -11.3% | [2] -5.6% | [3] -1% | [4] -32.9% | [5] -7.35% | [6] -17%

O=C1Cc2ccccc2CN1
inactive: [1] -6.95% | [2] 13.3% | [3] -3.5% | [4] 19.6% | [5] 2.15% | [6] 32.3%

COc1cc2ccnc([C@@H](OC(=O)c3ccccc3)c3ccc(OC)c(OC)c3OC)c2cc1OC
inactive: [1] 10.4% | [2] 9.25% | [3] 40.9% | [4] 6.25% | [5] 0.05% | [6] 52.4%

O=c1c(-c2ccccc2)c2oc(c1-c1ccccc1)CS(=O)(=O)CCC2
inactive: [1] 21.9% | [2] 20.2% | [3] 16% | [4] 12.3% | [5] 8.15% | [6] -2.35%

O=CNNC(=O)Nc1cccc2ccccc12
inactive: [1] -29.9% | [2] -8.85% | [3] -20% | [4] -5.75% | [5] -32.1% | [6] -25.5%

CN1N=C(c2ccccc2O)/C(=C/c2c(-c3ccccc3O)[nH]n(C)c2=O)C1=O
inactive: [1] 6.85% | [2] -0.55% | [3] -6.1% | [4] 0.75% | [5] 4.6% | [6] 31.9%

CC(O)(/C=C/c1ccccc1)P(=O)(O)c1ccccc1 (stereo not given)
inactive: [1] -40% | [2] -13.2% | [3] -29.1% | [4] -13% | [5] -13.3% | [6] 9.4%

CCc1c(CO)cnc(C)c1OP(=O)(O)O
inactive: [1] -33.5% | [2] -39.5% | [3] -18.1% | [4] 3.65% | [5] -39.6% | [6] -22.6%

Source: PubChem BioAssay (NCI)
